# Source: PubChem BioAssay
# Active and inactive are the calls of the source. Unless noted, no rule for the calls is given here.
# Key:
# [1] = A549 cell viability effects, profiling panel, calcein-AM fluorescence, 48 h, basal (AID 1162); conditions: higher = more signal; also: test concentration not given here
# [2] = adipocyte viability effects, profiling panel, cell-based, 3T3-L1 adipocytes, calcein-AM fluorescence, 48 h, basal (AID 1163); conditions: 3T3-L1 adipocytes viability, higher = more signal; also: test concentration not given here
# [3] = HepG2 cell viability effects, profiling panel, calcein-AM fluorescence, 48 h, basal (AID 1164); conditions: higher = more signal; also: test concentration not given here
# [4] = MM1S cell viability effects, profiling panel, calcein-AM fluorescence, 48 h, basal (AID 1165); conditions: higher = more signal;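 also: viability of MM1S multiple myeloma cells under basal unstimulated conditions; test concentration not given here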
# [5] = basal RPMI8226 viability, no added stimulus, profiling panel, cell-based, calcein-AM fluorescence, 48 h, PK04 Diversity Set (AID 1166); conditions: RPMI8226 myeloma viability, higher = more signal;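 also: cells grown under basal conditions without added stimulus; test concentration not given here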
# [6] = basal HepG2 mitochondrial membrane potential changes, profiling panel, cell-based, JC-1 fluorescence, 24 h, 100 nL compound (AID 1167); conditions: higher = more signal; also: test concentration not given here
# [7] = basal 3T3-L1 adipocyte mitochondrial potential changes, profiling panel, cell-based, JC-1 fluorescence, 3T3-L1 adipocytes, 24 h, 100 nL compound (AID 1168); conditions: JC-1 mitochondrial fluorescence, higher = more signal, called active from +8 up or from −8 down; also: test concentration not given here
# [8] = basal RPMI8226 mitochondrial membrane potential changes, profiling panel, cell-based, JC-1 fluorescence, 24 h, 100 nL compound (AID 1169); conditions: RPMI8226 myeloma, JC-1 mitochondrial potential fluorescence, higher = more signal; also: test concentration not given here
# [9] = basal MM1S mitochondrial membrane potential changes, profiling panel, cell-based, JC-1 fluorescence, 24 h, 100 nL compound (AID 1170); conditions: higher = more signal; also: test concentration not given here
# [10] = A549 lung cancer cell viability effects, profiling panel, resazurin fluorescence, 24 h, PK04 Diversity Set (AID 1171); conditions: higher = more signal, called active from +8 up or from −8 down; also: test concentration not given here
# [11] = HepG2 liver cancer cell viability effects, profiling panel, resazurin fluorescence, 24 h, PK04 Diversity Set (AID 1172); conditions: higher = more signal; also: test concentration not given here
# [12] = basal S. cerevisiae growth modulation, no modifier, primary screen, OD600, strain BY4716, 24 h, basal condition (AID 1173); conditions: OD600, 24 h, higher = more signal, called active from +8 up or from −8 down
# [13] = MM1S myeloma cell viability, profiling panel, resazurin fluorescence, basal, 24 h, PK04 Diversity Set (AID 1174); conditions: higher = more signal, called active from +8 up or from −8 down;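 also: MM1S multiple myeloma cell line; test concentration not given here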
# [14] = biological target: Dihydroorotate dehydrogenase (quinone), mitochondrial (Plasmodium falciparum (isolate 3D7)) (UniProt Q08210); experiment: PfDHODH enzyme inhibitors, primary screen, biochemical, C-terminal His tag, absorbance 600 nm (AID 1175); conditions: DCIP absorbance 600 nm, higher = more signal, called active from +8 up or from −8 down;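 also: recombinant parasite enzyme with a five histidine tag at its C terminus; test concentration not given here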
# Chain of Dihydroorotate dehydrogenase (quinone), mitochondrial (Plasmodium falciparum (isolate 3D7)) (Q08210 whole entry, looked up): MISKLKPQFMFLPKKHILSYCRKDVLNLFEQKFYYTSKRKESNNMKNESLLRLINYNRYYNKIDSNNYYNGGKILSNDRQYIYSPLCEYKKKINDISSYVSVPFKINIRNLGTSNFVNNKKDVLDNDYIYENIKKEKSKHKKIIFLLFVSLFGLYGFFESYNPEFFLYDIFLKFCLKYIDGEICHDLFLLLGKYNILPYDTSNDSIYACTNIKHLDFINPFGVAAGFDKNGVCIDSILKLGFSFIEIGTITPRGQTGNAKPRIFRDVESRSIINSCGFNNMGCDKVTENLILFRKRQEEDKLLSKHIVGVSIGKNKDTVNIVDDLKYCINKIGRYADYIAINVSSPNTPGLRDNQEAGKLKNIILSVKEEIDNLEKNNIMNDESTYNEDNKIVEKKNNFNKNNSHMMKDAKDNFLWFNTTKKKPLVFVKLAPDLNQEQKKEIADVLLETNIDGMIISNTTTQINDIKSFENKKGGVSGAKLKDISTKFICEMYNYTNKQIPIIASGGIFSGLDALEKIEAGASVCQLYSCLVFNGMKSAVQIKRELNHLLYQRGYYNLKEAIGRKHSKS
# [15] = P. aeruginosa biofilm formation inhibitors, primary screen, strain PAO1, LB-PBS medium, absorbance 600 nm (AID 1176); also: test concentration not given here; conditions: P. aeruginosa PAO1 growth/biofilm, A600, 12 h; higher = more signal
# [16] = S. cerevisiae RM11-1a growth modifiers, primary screen, strain RM11-1a, OD600, basal, 24 h (AID 1177); conditions: OD600, 24 h, higher = more signal, called active from +8 up or from −8 down;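 also: cultures grown under basal conditions with no added stressor; test concentration not given here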
# [17] = E. coli acrAB mutant growth effects, primary screen, E. coli filamentation inducers, strain DRC39, OD650, 24 h (AID 1178); conditions: higher = more signal, called active from +8 up or from −8 down;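 also: growth measured as culture turbidity by optical density at 650 nm; test concentration not given here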
# [18] = E. coli acrAB mutant growth effects, primary screen, E. coli filamentation inducers, strain DRC39, OD650, 48 h (AID 1179);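 also: screen aims at cell division blockers that make cells filament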; conditions: E. coli DRC39 delta-acrAB growth, higher = more signal, called active from +8 up or from −8 down
# [19] = RPMI8226 myeloma cell viability, profiling panel, resazurin fluorescence, basal, 24 h, PK04 Diversity Set (AID 1180); conditions: higher = more signal;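 also: RPMI8826 multiple myeloma cell line at 5000 cells per well; test concentration not given here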
# [20] = biological target: E3 ubiquitin-protein ligase XIAP (Homo sapiens) (UniProt P98170); experiment: XIAP binders, primary screen, biophysical, small-molecule microarray, fluorescence 635 nm (AID 1181); conditions: small-molecule microarray binding, higher = more signal;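 also: score merges 667 nm emission and signal to noise over triplicate slides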
# Chain of E3 ubiquitin-protein ligase XIAP (Homo sapiens) (P98170 whole entry, looked up): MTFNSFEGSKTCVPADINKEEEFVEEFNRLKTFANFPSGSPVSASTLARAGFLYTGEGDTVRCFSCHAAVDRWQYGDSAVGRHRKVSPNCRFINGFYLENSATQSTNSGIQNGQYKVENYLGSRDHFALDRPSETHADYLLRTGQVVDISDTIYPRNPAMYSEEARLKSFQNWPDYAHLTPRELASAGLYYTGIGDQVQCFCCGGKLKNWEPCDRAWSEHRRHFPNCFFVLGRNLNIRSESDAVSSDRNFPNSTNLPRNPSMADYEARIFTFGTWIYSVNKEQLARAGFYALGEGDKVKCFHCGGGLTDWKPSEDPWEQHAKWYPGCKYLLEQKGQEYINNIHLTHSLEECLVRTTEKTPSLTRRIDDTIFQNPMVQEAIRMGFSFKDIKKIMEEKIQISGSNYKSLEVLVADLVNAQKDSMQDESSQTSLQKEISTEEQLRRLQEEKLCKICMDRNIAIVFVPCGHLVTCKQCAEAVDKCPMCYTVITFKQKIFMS
SMILES,z-score [1],z-score [2],z-score [3],z-score [4],z-score [5],z-score [6],z-score [7],z-score [8],z-score [9],z-score [10],z-score [11],z-score [12],z-score [13],composite z-score [14],z-score [15],z-score [16],z-score [17],z-score [18],z-score [19],composite z-score [20]
C=C[C@@H](COC(C)=O)N(C(=O)OC(C)(C)C)S(=O)(=O)c1ccc(Br)cc1,1.82,0.104,0.469,0.867,0.643,0.515,0.122 (inactive),-0.212,-0.624,-0.586 (inactive),-0.19,-3.49 (inactive),-2.19 (inactive),-1.25 (inactive),-0.938 (inactive),0.317 (inactive),-0.0872 (inactive),0.499 (inactive),-0.288,0.0618
CCCCC=C[C@@H](NC(=O)c1ccc(-c2ccccc2)cc1)c1ccccc1,-1.58,-0.768,-1.47,-0.795,-2.1,-4.15,0.045 (inactive),-0.741,-0.819,-0.305 (inactive),0.272,-0.447 (inactive),-0.821 (inactive),0.34 (inactive),0.191 (inactive),0.491 (inactive),-0.335 (inactive),-0.0289 (inactive),-1.75,-0.0272
COC1OC[C@]2(C)[C@H]3C4=C(CN2C(=O)OC(C)(C)C)[C@H](C)C(CO)C(CO)C4CC[C@@H]13 (stereo not given in full),0.657,0.281,1.3,0.728,-0.944,2.82,0.0682 (inactive),0.287,-1.08,-0.634 (inactive),-1.1,1.14 (inactive),-1.25 (inactive),-0.0528 (inactive),0.523 (inactive),1.06 (inactive),-0.34 (inactive),0.154 (inactive),-0.975,0.243
C=CCC(OC(C)=O)[C@@H]1[C@@H](N(Cc2cc3ccccc3o2)C(=O)c2ccc(C)cc2)c2cc(OCCCO)ccc2N1C(=O)Cc1ccc(OC)cc1 (stereo not given in full),1.09,0.426,0.979,-0.143,0.166,2.52,0.235 (inactive),0.83,0.449,0.951 (inactive),0.564,-0.859 (inactive),0.655 (inactive),0.889 (inactive),0.0885 (inactive),0.634 (inactive),-0.506 (inactive),-0.0196 (inactive),0.618,-0.102
[N-]=[N+]=Nc1ccccc1[C@@H]1OC(c2ccc(OCCCO)cc2)=N[C@]1(Cc1ccccc1)C(=O)NCC(O)CO (stereo not given in full),-0.828,0.509,-0.306,-1.94,-1.81,0.307,0.778 (inactive),-1.15,-0.318,-0.545 (inactive),0.0381,-2.75 (inactive),-0.53 (inactive),0.255 (inactive),-0.291 (inactive),1.06 (inactive),2.24 (inactive),0.783 (inactive),-0.71,0.366
CN(C)C(=O)[C@@]1(Cc2ccccc2CN=[N+]=[N-])N=C(c2ccc(OCCCO)cc2)O[C@H]1c1ccccc1CN=[N+]=[N-],-0.446,-0.182,-1.29,-1.42,-3.77,1.11,-1.34 (inactive),-1.12,-2.11,-0.67 (inactive),-1.43,1.12 (inactive),-2.15 (inactive),2.07 (inactive),1.35 (inactive),2.07 (inactive),0.117 (inactive),-0.435 (inactive),-3.29,0.172
CC(CO)N1C(=O)[C@@H]2[C@H]3C(=O)OCC=C[C@H]3OC23C=CCN(CCN2CCOCC2)C(=O)[C@@H]13 (stereo not given in full),-0.313,0.344,-0.0457,0.646,-0.0704,-0.382,0.126 (inactive),0.0907,0.12,-0.147 (inactive),0.0843,0.0245 (inactive),-0.622 (inactive),-0.0564 (inactive),-0.649 (inactive),-0.169 (inactive),-0.55 (inactive),-0.733 (inactive),-0.266,-0.0046
COC(=O)[C@@]1(Cc2ccccc2)[C@H]2c3cc(C(=O)N(C)C)n(Cc4c(CO)[nH]cc(C)c4=O)c3C[C@H]2CN1C(=O)c1ccccc1,-0.218,-0.284,1.2,-0.979,-0.247,1.34,-0.235 (inactive),0.445,-0.491,-0.25 (inactive),-0.613,1.79 (inactive),-0.706 (inactive),0.0442 (inactive),0.507 (inactive),1.24 (inactive),-0.198 (inactive),0.0568 (inactive),0.0961,-0.0663
C=C(COC)/C(=C/C[C@H](OC(C)=O)c1ccc(OCCO)cc1)c1cc(C(=O)OC)ccc1OC,1.82,0.852,0.883,-1.01,0.598,2.6,1.57 (inactive),0.0179,-0.444,1.47 (inactive),1.26,0.147 (inactive),0.901 (inactive),-2.16 (inactive),0.838 (inactive),-0.957 (inactive),1.94 (inactive),1.37 (inactive),1.46,-0.345
COc1cc2c(cc1OC)CN(C(=O)[C@@H]1[C@H]3C(=O)O[C@H](c4ccccc4)[C@H](c4ccccc4)N3[C@H](c3ccc(OCCO)cc3)[C@@]13C(=O)Nc1ccc(C#CC4(O)CCCCCC4)cc13)CC2,2.93,1.72,0.988,-0.0788,0.792,-0.555,0.601 (inactive),-0.831,-1.3,0.36 (inactive),0.61,-0.257 (inactive),0.341 (inactive),-1.3 (inactive),4.2 (inactive),2.82 (inactive),0.312 (inactive),0.854 (inactive),-0.221,-0.0382
COC(=O)[C@@]1(Cc2ccc(OC)cc2)[C@@H]2C(=CC(=O)[C@H]2CC(=O)C(=O)N(C)C)CN1C(=O)c1ccccc1,-1.85,0.271,-1.12,-2.29,-4.37,0.607,-0.283 (inactive),-0.843,-1.16,-1.34 (inactive),-1.2,1.61 (inactive),-2.16 (inactive),-0.626 (inactive),2.16 (inactive),0.625 (inactive),-0.575 (inactive),-0.798 (inactive),-3.26,0.22
COc1ccc(-c2nc(-c3ccccc3)c3c(c2C)CO[Si]3(C(C)C)C(C)C)cn1,-0.0364,-0.628,-0.292,-1.03,-3.63,-0.922,-1.72 (inactive),-0.443,-0.294,1.95 (inactive),0.539,0.232 (inactive),0.151 (inactive),0.366 (inactive),1.35 (inactive),-0.278 (inactive),-0.512 (inactive),-0.329 (inactive),-0.82,-0.0943
CN(C)c1ccc(C(O)C2C=CC3C(=O)N(c4ccccc4)C(=O)C3N2Nc2ccc([N+](=O)[O-])cc2)cc1 (stereo not given),-0.455,-1.25,0.583,-0.676,-0.215,-1.01,-2.19 (inactive),-0.296,-0.907,-0.272 (inactive),-0.529,-0.491 (inactive),-0.96 (inactive),0.835 (inactive),0.617 (inactive),0.706 (inactive),-0.876 (inactive),-0.914 (inactive),-1.41,-0.359
COCCCNC(=O)[C@@]1(Sc2ccc(C)cc2)CC(=O)N(C2CCCCC2)[C@@H]1c1ccc(CO)cc1,-0.162,0.152,-0.574,-1.59,-1.45,-0.155,1.07 (inactive),0.855,0.2,0.377 (inactive),-0.0171,-0.0904 (inactive),0.0246 (inactive),-0.0365 (inactive),-0.438 (inactive),0.0315 (inactive),0.235 (inactive),-0.195 (inactive),-0.577,-0.191
COCCOC(=O)N1C(=O)[C@@]2(c3cc(C#CC4=CCCCC4)ccc31)[C@H](c1ccc(O)cc1)N1[C@H](c3ccccc3)[C@H](c3ccccc3)OC(=O)[C@H]1[C@@H]2C(=O)N1CCN(c2ncccn2)CC1,-0.462,-0.89,0.19,0.444,0.771,0.642,1.87 (inactive),0.736,-0.587,0.0994 (inactive),0.295,0.343 (inactive),0.182 (inactive),0.524 (inactive),0.29 (inactive),0.516 (inactive),0.777 (inactive),0.731 (inactive),-0.169,-0.0761
CC1CC/C=C\[C@H]2OC34C=CCN(C(C)C)C(=O)[C@H]3N(CCCCCCO)C(=O)[C@@H]4C2C(=O)O1 (stereo not given in full),-0.868,1.53,0.25,1.2,0.626,-0.0558,-0.0814 (inactive),-0.426,-1.04,0.599 (inactive),0.609,-0.815 (inactive),0.794 (inactive),-0.36 (inactive),0.345 (inactive),-0.908 (inactive),1.05 (inactive),0.864 (inactive),2.06,0.0914
CCC(CC)C(O)C1C=CC2C(=O)N(c3ccccc3)C(=O)C2N1Nc1ccc(C(C)C)cc1 (stereo not given),-0.0442,0.667,0.0413,-0.393,-0.842,-1.68,0.261 (inactive),-0.0785,0.299,-1.32 (inactive),-1.35,-0.129 (inactive),-0.636 (inactive),0.851 (inactive),0.89 (inactive),1.27 (inactive),-0.171 (inactive),-0.297 (inactive),-0.0095,0.159
CN(C)CCCNC(=O)[C@@]1(C)c2ccccc2C(=O)N(Cc2ccccc2)[C@H]1c1ccc(CO)cc1,0.0156,0.451,0.339,-0.748,0.3,0.303,0.457 (inactive),-0.798,0.445,0.356 (inactive),-0.834,0.384 (inactive),0.367 (inactive),-0.106 (inactive),0.683 (inactive),0.861 (inactive),-0.147 (inactive),-0.0983 (inactive),0.009,0.0155
